Screen size: about 3,400 compounds; about 840 (25%) were called active. Another 11% or so got no clear call; they are omitted.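 Rule for the calls: active = fitted half-maximal concentration of signal decrease at or below twice the sample's top tested concentration; inconclusive = flat curve between -70 and -30 percent, or poor fit; inactive = flat within 30 percent, signal rise, or potency above limit.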 Not all results are given here. Measured potencies and affinities stand elsewhere.

This test is described as follows: T. gondii growth inhibition with IFN-gamma, dose response, cell-based, ME49Luc, HeLa, luciferase, 72 h (AID 1259418). Conditions: T. gondii ME49Luc in IFN-y HeLa, active compounds read low, -100% = high-dose IFN-γ control wells; at 19.5 µM unless noted.
For the compound `COc1ccc(NC(=O)Nc2ccc(-c3nc(-c4ccccc4)co3)cc2)c(OC)c1`, the max activity was 53.6% [at 10 µM] (inactive).

`O=C(CC(F)(F)F)N1C[C@@H]2[C@H](c3ccccc31)[C@H](CO)N2CC1CCOCC1`: the max activity is 54.6% (inactive).

On to `Cc1oc(-c2ccccc2Cl)nc1Cn1c(=O)c2cccnc2n(-c2ccccc2)c1=O`, for which the max activity is 6.15% [at 5 µM] (inactive).

Turning to `O=C(CCC1Nc2c3ccccc3nc(=S)n2C1=O)N1CCN(c2ccccc2F)CC1` (stereo not drawn), the max activity is 35.9% (inactive).

Regarding `COc1cccc(N2CCN(C(=O)CC3Nc4c5ccccc5nc(=S)n4C3=O)CC2)c1` (stereo not drawn), the max activity is 50.6% (inactive).

On to `Cc1ccc(Cl)cc1N1CCN(C(=O)CC2Nc3c4ccccc4nc(=S)n3C2=O)CC1` (stereo not drawn), for which the max activity was 25.8% [at 0.35 µM] (inactive).

As for `COc1ccccc1CNC(=O)CCC1Nc2c3ccccc3nc(=S)n2C1=O` (stereo not drawn), the max activity is 15% [at 2.6 µM] (inactive).

Regarding `O=C(CC1Nc2c3ccccc3nc(=S)n2C1=O)N1CCN(c2cccc(C(F)(F)F)c2)CC1` (stereo not drawn), the max activity is 105% (inactive).

`Cc1ccc(C)c(N2CCN(C(=O)CC3Nc4c5ccccc5nc(=S)n4C3=O)CC2)c1` (stereo not drawn): the max activity is 190% [at 10 µM] (inactive).

For `Cc1cccc(-c2nc(Cn3nnc(-c4nc(-c5ccc(OC(F)(F)F)cc5)no4)c3C)c(C)o2)c1`, the max activity is -4.39% [at 0.35 µM] (inactive).

In the case of `Cc1oc(-c2cccc(Cl)c2)nc1CSc1nc2c(c(=O)[nH]1)CN(Cc1ccccc1)CC2`, the max activity was 20.2% [at 0.35 µM] (inactive).

On to `CCCc1cc(C2CCCN2C(=O)c2cc(C(F)(F)F)nn2C)no1` (stereo not drawn), for which the max activity was 13.3% [at 0.16 µM] (inactive).

Regarding `Clc1ccccc1CSc1nc(NCCc2ccccc2)c2ccccc2n1`, the max activity is 13.2% [at 5 µM] (inactive).

Turning to `Fc1ccccc1CSc1nc(NCc2ccco2)c2ccccc2n1`, the max activity is 15% [at 2.6 µM] (inactive).

Regarding `COc1ccc(CNc2nc(SCc3ccccc3F)nc3ccccc23)cc1`, the max activity is 8.85% [at 0.68 µM] (inactive).

Regarding `Clc1ccc(CNc2nc(SCc3ccccc3Cl)nc3ccccc23)cc1`, the max activity is -19% [at 10 µM] (inactive).

In the case of `Cc1nc(N2CCOCC2)nc2c1CCN(C(=O)C1CC1)CC2`, the max activity was 58.7% (inactive).

As for `Clc1ccc(-n2ncc3c(NC4CCCCCCCCCCC4)ncnc32)cc1`, the max activity is -21.9% [at 10 µM] (inactive).

Consider `COC(=O)CC(=O)Nc1ccc(-c2nc(-c3ccc(C)cc3C)co2)cc1`, for which the max activity was 87.6% (inactive).

Consider `Cc1ccccc1C(=O)Nc1ccc(-c2nc(-c3ccccc3)co2)cc1`, for which the max activity was 95.8% [at 10 µM] (inactive).

Consider `COc1cc(C(=O)Nc2ccc(-c3nc(-c4ccccc4)co3)cc2)cc(OC)c1OC`, for which the max activity was -19.1% [at 0.16 µM] (inactive).

Regarding `Cc1ccc(-c2coc(-c3ccc(NC(=O)c4ccccc4C)cc3)n2)cc1`, the max activity is 104% (inactive).

With `COc1ccccc1NC(=O)Nc1ccc(-c2nc(-c3ccc(C)cc3)co2)cc1`, the max activity was -11.4% [at 0.35 µM] (inactive).

For the origin of these results see PubChem BioAssay AID1259418 (Broad Institute, 2018).
